Data reported in the supplement of paper PMC11624193, “Coupling cellular drug-target engagement to downstream pharmacology with CeTEAM” (Nature Communications, 2024).
Counter-ions that a name gives are not always drawn. A number with no mark means an inactive call.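 Rule for the calls: active = log2 fold change beyond 2 SD from the library mean after excluding viability outliers; inactive = within 2 SD.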

Biological target: PARP1 L713F-nLuc biosensor (HCT116) (UniProt P09874)
Test: PARP1 L713F-nLuc/akaLuc ratio relative to DMSO control (biosensor stabilization) (fold change); higher = more PARP1 biosensor stabilization (target engagement / stabilizer), active = hit call of the paper
Conditions: stock concentration (mM; final µM = stock mM x 1): 10; 24 h

Chain of PARP1 L713F-nLuc biosensor (HCT116) (P09874 whole entry L713F, looked up): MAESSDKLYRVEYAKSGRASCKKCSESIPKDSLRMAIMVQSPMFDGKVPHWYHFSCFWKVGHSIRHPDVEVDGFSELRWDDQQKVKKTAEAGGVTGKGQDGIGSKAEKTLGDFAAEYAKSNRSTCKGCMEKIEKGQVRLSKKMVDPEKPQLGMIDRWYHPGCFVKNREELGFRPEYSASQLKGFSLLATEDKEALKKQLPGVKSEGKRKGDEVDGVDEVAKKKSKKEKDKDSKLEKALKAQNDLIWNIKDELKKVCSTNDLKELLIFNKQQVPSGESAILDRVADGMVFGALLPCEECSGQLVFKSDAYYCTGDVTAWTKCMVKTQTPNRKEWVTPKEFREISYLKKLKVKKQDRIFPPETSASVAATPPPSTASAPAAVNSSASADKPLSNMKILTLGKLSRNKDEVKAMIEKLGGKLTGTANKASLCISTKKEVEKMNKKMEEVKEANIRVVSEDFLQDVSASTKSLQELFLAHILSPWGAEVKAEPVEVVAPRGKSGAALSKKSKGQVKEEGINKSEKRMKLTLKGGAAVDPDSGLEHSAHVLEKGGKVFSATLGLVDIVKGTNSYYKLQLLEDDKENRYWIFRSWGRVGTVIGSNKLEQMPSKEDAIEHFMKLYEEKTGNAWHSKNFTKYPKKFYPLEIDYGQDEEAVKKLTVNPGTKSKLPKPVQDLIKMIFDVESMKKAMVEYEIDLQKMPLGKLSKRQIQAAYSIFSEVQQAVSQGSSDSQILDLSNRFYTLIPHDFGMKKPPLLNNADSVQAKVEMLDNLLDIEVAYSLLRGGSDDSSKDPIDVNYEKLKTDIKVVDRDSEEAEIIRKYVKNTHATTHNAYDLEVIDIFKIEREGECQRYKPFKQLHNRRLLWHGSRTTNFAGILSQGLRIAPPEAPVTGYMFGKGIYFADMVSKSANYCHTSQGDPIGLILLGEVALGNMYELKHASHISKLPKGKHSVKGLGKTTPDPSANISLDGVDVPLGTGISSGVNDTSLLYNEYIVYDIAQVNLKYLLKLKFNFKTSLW

| Structure (SMILES) | PARP1 L713F-nLuc/akaLuc ratio |
| --- | --- |
| CC(C)N(C(=O)c1cc(F)ccc1Oc1cncnc1N1CC2(CCN(CC3CCC(NS(C)(=O)=O)CC3)CC2)C1)C(C)C (stereo not given) | 0.677 |
| CN(C)C(=N)NC(=N)N [Metformin (hydrochloride)] | 0.94 |
| Cc1cc(C)nc(SCC(=O)Nc2ncc(Cc3cccc4ccccc34)s2)n1 | 0.926 |
| COc1cc(CCc2cc(NC(=O)c3ccc(N4CC(C)NC(C)C4)cc3)n[nH]2)cc(OC)c1 (stereo not given) | 0.745 |
| COCC(=O)Nc1cc(Sc2ccccc2)ccc1N=C(NC(=O)OC)NC(=O)OC [Febantel] | 1.6 |
| O=C(O)C1=CC(=C(c2ccc(O)c(C(=O)O)c2)c2ccc(O)c(C(=O)O)c2)C=CC1=O [Aurintricarboxylic acid] | 0.68 |
| COCCOc1cnc2ccn([C@H](C)c3nnc4c(F)cc(-c5cnn(C)c5)cn34)c(=O)c2c1 | 0.857 |
| O=C(Nc1cccc(Nc2nccc(Nc3cccc(C(F)(F)F)c3)n2)c1)C1CC1 [Aurora kinase inhibitor-3] | 1.49 |
| Cc1ccc(F)c(NC(=O)Nc2ccc(-c3cccc4[nH]nc(N)c34)cc2)c1 [Linifanib (ABT-869)] | 3.59 (active) |
| CO[C@H]1C[C@@H]2CC[C@@H](C)[C@@](O)(O2)C(=O)C(=O)N2CCCC[C@H]2C(=O)O[C@H]([C@H](C)C[C@@H]2CC[C@@H](OC(=O)C(C)(CO)CO)[C@H](OC)C2)CC(=O)[C@H](C)/C=C(\C)[C@@H](O)[C@@H](OC)C(=O)[C@H](C)C[C@H](C)/C=C/C=C/C=C/1C | 0.565 |
